Where “and” joins values, the source holds several entries; their conditions need not be identical. Equal entries are not always repeated. Values without a mark were called inactive. A call without a number means that no potency is given here. Calls of active or inactive are those of the source. Unless noted, calls come from the whole dose curve; as a rule, active = well fitted curve in the direction sought with a large enough effect in the repeat runs; inconclusive = weak or mixed curves; inactive = no such curve, though single readings can be large; an effect the other way counts as inactive or inconclusive.
What was measured:
[1] = target: Estrogen receptor (Homo sapiens) (UniProt P03372); test: qHTS assay to identify small molecule agonists of the estrogen receptor alpha (ER-alpha) signaling pathway using the BG1 cell line (AID 743079); note: nearly all actives have a fitted effect of over 20% in size; note: potency is the fitted concentration of half-maximal effect
Chain of Estrogen receptor (Homo sapiens) (P03372 whole entry, looked up): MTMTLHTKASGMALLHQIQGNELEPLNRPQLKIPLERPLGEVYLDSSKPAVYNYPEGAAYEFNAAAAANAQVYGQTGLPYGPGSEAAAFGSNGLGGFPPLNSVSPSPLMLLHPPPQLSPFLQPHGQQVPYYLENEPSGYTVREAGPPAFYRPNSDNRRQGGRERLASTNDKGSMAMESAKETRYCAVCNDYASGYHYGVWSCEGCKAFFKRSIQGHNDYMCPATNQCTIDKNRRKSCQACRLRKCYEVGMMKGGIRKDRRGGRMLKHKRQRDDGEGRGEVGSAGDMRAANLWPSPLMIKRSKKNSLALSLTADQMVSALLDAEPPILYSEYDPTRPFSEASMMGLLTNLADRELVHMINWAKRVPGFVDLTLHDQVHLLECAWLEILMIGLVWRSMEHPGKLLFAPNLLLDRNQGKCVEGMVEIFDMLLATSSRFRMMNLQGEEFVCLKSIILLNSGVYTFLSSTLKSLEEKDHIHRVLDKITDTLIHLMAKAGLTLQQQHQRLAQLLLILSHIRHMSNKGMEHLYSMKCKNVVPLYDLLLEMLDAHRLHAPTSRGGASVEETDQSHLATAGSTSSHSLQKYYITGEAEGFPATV

[2] = target: Peroxisome proliferator-activated receptor gamma (Homo sapiens) (UniProt P37231); test: qHTS assay to identify small molecule antagonists of the peroxisome proliferator-activated receptor gamma (PPARg) signaling pathway (AID 743191; calls by dose curve; note: nearly all actives have a fitted effect of over 30% in size; note: potency is the fitted concentration of half-maximal effect)
Chain of Peroxisome proliferator-activated receptor gamma (Homo sapiens) (P37231 whole entry, looked up): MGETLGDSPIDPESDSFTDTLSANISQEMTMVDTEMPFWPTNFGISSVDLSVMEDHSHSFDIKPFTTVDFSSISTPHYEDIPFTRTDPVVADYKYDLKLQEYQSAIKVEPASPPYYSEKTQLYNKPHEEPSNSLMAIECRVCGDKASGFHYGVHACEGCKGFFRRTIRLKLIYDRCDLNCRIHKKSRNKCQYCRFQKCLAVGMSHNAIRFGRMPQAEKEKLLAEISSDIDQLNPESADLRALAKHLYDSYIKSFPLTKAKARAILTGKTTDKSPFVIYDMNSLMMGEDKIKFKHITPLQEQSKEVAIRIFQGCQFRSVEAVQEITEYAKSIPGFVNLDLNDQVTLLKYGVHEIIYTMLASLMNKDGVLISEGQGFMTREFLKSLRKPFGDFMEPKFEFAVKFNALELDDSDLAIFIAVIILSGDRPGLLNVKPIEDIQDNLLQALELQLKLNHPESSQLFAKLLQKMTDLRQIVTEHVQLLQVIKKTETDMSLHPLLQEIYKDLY
Procedure, shortened: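 GeneBLAzer PPARg UAS-bla HEK293H cells carrying a UAS-driven beta-lactamase reporter were plated at 3000 cells/well, preincubated 5 h at 37C, then given compound for 17 h at 37C; LiveBLAzer B/G FRET substrate was read after 1 h at room temperature.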

[3] = target: Bile acid receptor (Homo sapiens) (UniProt Q96RI1); test: qHTS assay to identify small molecule agonists of the farnesoid-X-receptor (FXR) signaling pathway (AID 743220; active = well fitted activation curve with a large enough effect in the signal ratio in the repeat runs, not every such curve was filed as active; inconclusive = weak or mixed curves, or effect the other way; the % refers to the signal ratio)
Chain of Bile acid receptor (Homo sapiens) (Q96RI1 whole entry, looked up): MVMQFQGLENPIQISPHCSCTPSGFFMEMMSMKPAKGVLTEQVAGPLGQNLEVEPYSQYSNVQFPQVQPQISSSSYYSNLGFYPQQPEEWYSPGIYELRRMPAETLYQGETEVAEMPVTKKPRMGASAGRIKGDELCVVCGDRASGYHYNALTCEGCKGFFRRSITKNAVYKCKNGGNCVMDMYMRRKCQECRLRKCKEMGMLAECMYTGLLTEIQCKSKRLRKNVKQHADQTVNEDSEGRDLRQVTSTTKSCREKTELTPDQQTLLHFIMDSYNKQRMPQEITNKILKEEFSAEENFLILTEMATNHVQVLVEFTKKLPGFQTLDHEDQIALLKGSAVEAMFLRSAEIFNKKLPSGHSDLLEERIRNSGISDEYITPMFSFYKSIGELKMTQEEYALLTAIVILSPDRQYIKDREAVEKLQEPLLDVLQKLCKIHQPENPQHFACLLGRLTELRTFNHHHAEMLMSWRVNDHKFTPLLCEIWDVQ
Procedure, shortened: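 FXR-UAS-bla HEK 293T cells carrying a UAS-driven beta-lactamase reporter were plated for 5 h at 37C/5% CO2, then exposed to DMSO-dissolved Tox21 10K compounds for 16 h at 37C. A LiveBLAzer B/G FRET substrate was loaded for 2 h at room temperature before fluorescence reading.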

[4] = target: Vitamin D3 receptor (Homo sapiens) (UniProt P11473); test: qHTS assay to identify small molecule antagonists of the vitamin D receptor (VDR) signaling pathway (AID 743223; active = well fitted inhibition curve with a large enough effect in the signal ratio in the repeat runs, not every such curve was filed as active; inconclusive = weak or mixed curves, or effect the other way; inactive = no such curve, though single readings can be large or run the other way; the % refers to the signal ratio)
Chain of Vitamin D3 receptor (Homo sapiens) (P11473 whole entry, looked up): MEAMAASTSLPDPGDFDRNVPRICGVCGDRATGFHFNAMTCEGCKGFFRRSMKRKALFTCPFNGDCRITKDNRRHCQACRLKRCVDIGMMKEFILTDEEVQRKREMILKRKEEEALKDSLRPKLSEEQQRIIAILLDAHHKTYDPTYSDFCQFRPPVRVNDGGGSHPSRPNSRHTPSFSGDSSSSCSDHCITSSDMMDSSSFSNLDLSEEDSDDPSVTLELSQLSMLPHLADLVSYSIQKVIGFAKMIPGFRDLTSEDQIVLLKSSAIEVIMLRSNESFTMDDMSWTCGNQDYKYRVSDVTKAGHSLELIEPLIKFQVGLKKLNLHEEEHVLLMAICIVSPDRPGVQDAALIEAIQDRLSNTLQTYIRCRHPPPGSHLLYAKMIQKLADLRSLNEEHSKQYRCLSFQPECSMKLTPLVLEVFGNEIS
Procedure, shortened: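 Inhibition of agonist-driven VDR signalling is scored in VDR-bla cells: 3 nM final 1alpha,25-dihydroxyvitamin D3 plus compound, 16 h at 37C, then beta-lactamase detection by FRET substrate fluorescence after 2 h.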

[5] = target: Androgen receptor (Homo sapiens) (UniProt P10275); test: qHTS assay to identify small molecule agonists of the androgen receptor (AR) signaling pathway using the MDA cell line (AID 743040; note: nearly all actives have a fitted effect of over 20% in size)
Chain of Androgen receptor (Homo sapiens) (P10275 whole entry, looked up): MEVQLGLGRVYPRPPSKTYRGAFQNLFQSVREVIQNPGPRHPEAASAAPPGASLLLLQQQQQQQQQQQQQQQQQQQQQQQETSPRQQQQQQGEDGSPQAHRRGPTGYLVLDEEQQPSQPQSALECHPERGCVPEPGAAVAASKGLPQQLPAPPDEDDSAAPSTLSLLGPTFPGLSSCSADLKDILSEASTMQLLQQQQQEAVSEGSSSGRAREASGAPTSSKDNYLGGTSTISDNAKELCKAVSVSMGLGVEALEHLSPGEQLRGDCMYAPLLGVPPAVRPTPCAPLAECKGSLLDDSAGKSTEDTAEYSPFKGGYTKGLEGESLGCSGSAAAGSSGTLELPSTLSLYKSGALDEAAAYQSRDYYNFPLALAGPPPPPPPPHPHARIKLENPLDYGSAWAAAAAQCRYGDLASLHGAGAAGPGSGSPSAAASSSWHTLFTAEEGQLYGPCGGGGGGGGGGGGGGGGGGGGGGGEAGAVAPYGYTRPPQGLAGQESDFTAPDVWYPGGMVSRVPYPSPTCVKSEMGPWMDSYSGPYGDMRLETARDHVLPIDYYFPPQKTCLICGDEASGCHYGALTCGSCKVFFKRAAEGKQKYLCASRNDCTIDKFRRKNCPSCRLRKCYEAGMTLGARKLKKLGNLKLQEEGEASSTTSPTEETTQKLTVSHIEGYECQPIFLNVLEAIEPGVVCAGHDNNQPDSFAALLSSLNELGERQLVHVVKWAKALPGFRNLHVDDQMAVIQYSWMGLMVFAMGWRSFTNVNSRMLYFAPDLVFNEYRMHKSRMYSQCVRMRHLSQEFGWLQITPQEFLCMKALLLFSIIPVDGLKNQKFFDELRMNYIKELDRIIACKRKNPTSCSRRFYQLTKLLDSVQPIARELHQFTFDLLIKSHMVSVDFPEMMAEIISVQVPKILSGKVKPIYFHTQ
Procedure, shortened: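 Cell-based luciferase reporter: MDA-kb2, MMTV promoter (AR + GR response elements). 16 h compound exposure at 37C; ONE-Glo, 30 min RT, luminescence.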

[6] = qHTS assay to identify small molecule agonists of the estrogen related receptor (ERR) signaling pathway from Tox21 library (AID 1224849; calls by dose curve; note: nearly all actives have a fitted effect of over 15% in size); conditions: ERR reporter cell line, ONE-Glo luciferase, 18 h; at 92.4 µM (top of the series) unless noted
Procedure, shortened: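 Reporter cells (ERR, NTP source) treated with Tox21 10K compounds 18 h, 37 C. Readout: ONE-Glo luminescence, 30 min RT.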

[7] = qHTS assay to identify small molecule agonists of the AP-1 signaling pathway (AID 1159526; calls by dose curve)
[8] = target: Estrogen receptor (Homo sapiens) (UniProt P03372); test: qHTS assay to identify small molecule antagonists of the estrogen receptor alpha (ER-alpha) signaling pathway (AID 743069; active = well fitted curve in the direction sought with a large enough effect in the signal ratio in the repeat runs, not every such curve was filed as active; inconclusive = weak or mixed curves, or effect the other way; inactive = no such curve, though single readings can be large or run the other way; the % refers to the signal ratio; note: potency is the fitted concentration of half-maximal effect)
Procedure, shortened: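 A 17beta-estradiol challenge was applied right after compound transfer to ER-alpha-UAS-bla HEK293 cells previously kept in charcoal-stripped serum. Plates stood 18 hr at 37C and 5% CO2; fluorescence was read following 2 hr FRET substrate loading at room temperature.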

[9] = qHTS assay to identify small molecule agonists of the retinoic acid receptor (RAR) signaling pathway (AID 1159553)
Procedure, shortened: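 Compounds dissolved in DMSO were pinned onto C3RL4 cells seeded the previous day, and plates were held 6 hr at 37 C. RARE-driven luciferase output was then read by luminescence.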

[10] = qHTS assay to identify small molecule phospholipidosis (PLD) inducers (AID 1259344; active = well fitted curve in the direction sought with a large enough effect; inconclusive = small, poorly fitted or top-dose-only effect, or another doubt; inactive = no such curve, though single readings can be large; an effect the other way counts as inactive or inconclusive; note: potency is the fitted concentration of half-maximal effect)
Procedure, shortened: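 After 4 h attachment on collagen I, HepG2 cells were dosed with compound alongside LipidTOX Red, kept 24 h at 37 C, fixed, and imaged for lamellar phospholipid pits.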

[11] = qHTS assay for small molecule agonists of the antioxidant response element (ARE) signaling pathway (AID 743202; active = well fitted activation curve with a large enough effect in the signal ratio in the repeat runs, not every such curve was filed as active; inconclusive = weak or mixed curves, or effect the other way; inactive = no such curve, though single readings can be large or run the other way; the % refers to the signal ratio; note: potency is the fitted concentration of half-maximal effect)
Procedure, shortened: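 Following a 16 h, 37 C exposure of reporter HepG2 cells (ARE-driven beta-lactamase, 2,000 cells/well) to compounds, FRET substrate was applied for 2 h at room temperature and fluorescence intensity recorded.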

[12] = target: Peroxisome proliferator-activated receptor delta (Homo sapiens) (UniProt Q03181); test: qHTS assay to identify small molecule agonists of the peroxisome proliferator-activated receptor delta (PPARd) signaling pathway (AID 743212; calls by dose curve)
Chain of Peroxisome proliferator-activated receptor delta (Homo sapiens) (Q03181 whole entry, looked up): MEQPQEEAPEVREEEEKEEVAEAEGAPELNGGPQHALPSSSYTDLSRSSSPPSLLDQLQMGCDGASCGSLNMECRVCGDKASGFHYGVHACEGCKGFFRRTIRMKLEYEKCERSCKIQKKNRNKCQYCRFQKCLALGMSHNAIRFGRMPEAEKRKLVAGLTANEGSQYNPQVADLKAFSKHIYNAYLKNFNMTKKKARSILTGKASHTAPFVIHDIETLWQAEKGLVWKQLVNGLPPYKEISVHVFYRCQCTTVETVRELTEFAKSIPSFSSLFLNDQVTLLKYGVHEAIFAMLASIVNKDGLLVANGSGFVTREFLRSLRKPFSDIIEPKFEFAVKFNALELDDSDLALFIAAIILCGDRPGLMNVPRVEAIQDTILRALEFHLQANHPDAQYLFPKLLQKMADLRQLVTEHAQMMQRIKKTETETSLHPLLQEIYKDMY
Procedure, shortened: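 Beta-lactamase reporter read by fluorescence (LiveBLAzer B/G FRET, 2 h, room temperature). Test agents, in DMSO, incubated at 37 C with PPARd-bla HEK293H cells.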

[13] = target: Vitamin D3 receptor (Homo sapiens) (UniProt P11473); test: qHTS assay to identify small molecule agonists of the vitamin D receptor (VDR) signaling pathway (AID 743222; calls by dose curve)
Procedure, shortened: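 Following 4 h attachment at 37C, VDR-bla cells (2,000 per well) received DMSO-dissolved compounds or controls. After 16 h incubation, LiveBLAzer B/G FRET substrate was added and fluorescence read 2 h later at room temperature.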

[14] = target: Androgen receptor (Homo sapiens) (UniProt P10275); test: qHTS assay to identify small molecule agonists of the androgen receptor (AR) signaling pathway (AID 743036; active = well fitted activation curve with a large enough effect in the signal ratio in the repeat runs, with a control signal flat, not every such curve was filed as active; inconclusive = weak or mixed curves, or effect the other way; inactive = no such curve, though single readings can be large or run the other way; the % refers to the signal ratio)
Procedure, shortened: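 Following a 4 h settling period, AR-UAS-bla HEK293 cells were dosed with compounds for 16 h at 37C. A 2 h room-temperature incubation with LiveBLAzer B/G FRET substrate preceded the fluorescence measurement.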

[15] = target: Androgen receptor (Homo sapiens) (UniProt P10275); test: qHTS assay to identify small molecule antagonists of the androgen receptor (AR) signaling pathway using the MDA cell line (AID 743042; note: potency is the fitted concentration of half-maximal effect; nearly all actives have a fitted effect of over 55% in size)
Procedure, shortened: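 MDA-kb2 cells (human breast carcinoma, stably carrying an MMTV-luciferase reporter responsive to AR and GR) were plated at 3,000 cells/well and preincubated 5 hr at 37C, then given compound plus R1881 agonist for 16 h. ONE-Glo luminescence was read.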

[16] = target: Nuclear receptor subfamily 1 group I member 2 (Rattus norvegicus) (UniProt Q9R1A7); test: Rat pregnane X receptor (rPXR) activation by small molecules, qHTS assay (AID 1346983); conditions: rPXR luciferase reporter cells, One-Glo luminescence, 24 h; max activation: active compounds read high; note: nearly all actives have a fitted effect of over 20% in size
Chain of Nuclear receptor subfamily 1 group I member 2 (Rattus norvegicus) (Q9R1A7 whole entry, looked up): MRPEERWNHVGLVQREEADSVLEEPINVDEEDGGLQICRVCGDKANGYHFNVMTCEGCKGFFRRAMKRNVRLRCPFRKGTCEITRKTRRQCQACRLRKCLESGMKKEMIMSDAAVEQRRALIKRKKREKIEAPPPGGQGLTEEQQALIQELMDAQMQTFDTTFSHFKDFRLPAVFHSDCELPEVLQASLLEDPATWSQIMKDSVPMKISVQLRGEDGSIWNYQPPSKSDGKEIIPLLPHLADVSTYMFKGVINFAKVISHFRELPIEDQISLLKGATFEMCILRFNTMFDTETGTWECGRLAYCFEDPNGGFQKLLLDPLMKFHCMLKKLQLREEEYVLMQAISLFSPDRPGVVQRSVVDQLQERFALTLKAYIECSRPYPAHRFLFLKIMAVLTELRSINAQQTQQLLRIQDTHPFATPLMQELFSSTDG
Procedure, shortened: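 Cell-based rPXR luciferase reporter assay, 2,000 cells per well, rested 5hr at 37 C before compound addition in DMSO, then 24 hr at 37 C. One-Glo reagent was added and luminescence read after 30 min at room temperature.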

[17] = target: Nuclear receptor subfamily 1 group I member 2 (Homo sapiens) (UniProt O75469); test: CYP3A4 induction through human pregnane X receptor (PXR) by small molecules, qHTS assay (AID 1346984); note: nearly all actives have a fitted effect of over 40% in size
Procedure, shortened: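 Human PXR activation is tracked via CYP3A4 promoter-luciferase in DPX-2 (HepG2) cells. Compounds treat cells for 24hr at 37C, and luminescence is read after One-Glo.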

CN1CSC(=S)N(C)C1
Potency [1]: inactive | Potency [2]: inactive | outcome [3]: inactive | outcome [4]: inactive

COc1cc(OC)c(OC)cc1C=O
Potency [5]: inactive | Potency [1]: inactive | activity change, positive = activation [6]: -39.3%

CCN(CC)C(=O)Cl
outcome [7]: inactive

O=[N+]([O-])c1c(Cl)c(Cl)cc(Cl)c1Cl
Potency [8]: inactive | outcome [9]: inactive | Potency [10]: inactive

C[C@]12CC[C@@H](O)C[C@@H]1CC[C@@H]1[C@@H]2CC[C@]2(C)C(=O)CC[C@@H]12
outcome [7]: inactive

Cc1cc(C(C)(C)c2ccc(O)c(C)c2)ccc1O
Potency [5]: inactive | Potency [11]: 9.23 µM (active) | outcome [12]: inactive | outcome [3]: inactive | outcome [13]: inactive | outcome [4]: inactive

CNC(=O)Oc1cc(C)c(SC)c(C)c1
outcome [7]: inactive

CCOC(=O)C(O)(c1ccc(Cl)cc1)c1ccc(Cl)cc1
Potency [14]: inactive | Potency [5]: inactive | Potency [15]: 19.5 µM (active) and 68.6 µM (active) | Potency [8]: 55.5 µM [cytotoxic] (active) and 54.9 µM [inhibitor] (active) | outcome [12]: inactive | outcome [13]: inactive

CCC(C)=O
outcome [3]: inactive

Nc1ccc([N+](=O)[O-])cc1
Potency [5]: inactive | outcome [13]: inactive | Potency [10]: inactive

N#Cc1cc([N+](=O)[O-])ccc1N
activity change, positive = activation [6]: -2.3%

CO/C=C(/C(=O)OC)c1ccccc1Oc1cc(Oc2ccccc2C#N)ncn1
Potency [5]: inactive | Potency [15]: 6.83 µM (active) | outcome [9]: inactive

O=C(Nc1ccccc1-c1ccc(Cl)cc1)c1cccnc1Cl
Potency [8]: inactive | Potency [1]: inactive | Potency [2]: 51.9 µM (active) | outcome [9]: inactive | Potency [10]: inactive

c1ccc2c(c1)Sc1ccccc1N2CC1CN2CCC1CC2 (stereo not given)
Potency [10]: 3.55 µM (active)

O=C1C(I)=CC(=C(c2cc(I)c(O)c(I)c2)c2ccccc2C(=O)O)C=C1I
Potency [8]: 7.56 µM [inconclusive] (active) | Potency [1]: inactive | outcome [12]: inactive | outcome [13]: inactive | outcome [7]: inactive | outcome [9]: inactive | Potency [10]: inactive | max activation [16]: -1.41% | Potency [17]: inactive

Cc1nnc2n1-c1sc(CCc3ccc(CC(C)C)cc3)cc1C(c1ccccc1Cl)=NC2C (stereo not given)
Potency [10]: inactive

Cc1ccc(N(SC(F)(Cl)Cl)S(=O)(=O)N(C)C)cc1
Potency [5]: inactive | Potency [15]: 8.63 µM (active)

ClC1=C(Cl)[C@]2(Cl)[C@@H]3[C@@H](Cl)[C@H]4O[C@H]4[C@@H]3C1(Cl)C2(Cl)Cl
Potency [8]: inactive | outcome [12]: inactive | outcome [13]: inactive | outcome [4]: inactive

COc1ccc(C(c2ccc(OC)cc2)C(Cl)(Cl)Cl)cc1
Potency [8]: 43.4 µM [inconclusive] (active) | Potency [1]: 4.97 µM (active) | outcome [9]: inactive | Potency [10]: 31.6 µM (active)

OCC(c1ccc(Cl)cc1)c1ccc(Cl)cc1
outcome [3]: inactive | outcome [13]: inactive

CC1COC(Cn2cncn2)(c2ccc(Oc3ccc(Cl)cc3)cc2Cl)O1 (stereo not given)
Potency [11]: 1.93 µM (active) | outcome [12]: inactive | outcome [3]: inactive | outcome [7]: inactive | outcome [9]: inactive

CCCCC(CC)COC(=O)c1ccc(C(=O)OCC(CC)CCCC)cc1 (stereo not given)
outcome [3]: inactive

Nc1ccc(Cl)cc1Cl
outcome [12]: inactive

Clc1ccccc1-c1ccccc1Cl
Potency [11]: inactive | outcome [12]: inactive | outcome [13]: inactive | outcome [9]: inactive

O=[N+]([O-])c1cc(C(F)(F)F)ccc1Cl
activity change, positive = activation [6]: -5.28%

O=C(O)C(c1ccc(Cl)cc1)c1ccc(Cl)cc1
outcome [4]: inactive

CCc1cccc(C)c1N
outcome [4]: inactive
